Experimental data published in PubChem BioAssay (NCI).
The panel holds about 79,000 compounds, 15% with a hit somewhere; the sample as a whole holds those more often. A number with no mark means an inactive call. The source made the active and inactive calls. No stated cut-off is given here; in the data, active means growth inhibition above about 70%; inactive means the rest.

Experiment: NCI Yeast Anticancer Drug Screen. Data for the sgs1 mgt1 strain (AID 161);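 further: 0% = growth of cultures given vehicle only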
Settings: S. cerevisiae sgs1 mgt1 strain, active compounds read high
Method: Growth inhibition of yeast strains with defined genetic alterations is measured as a screen for potential anti-cancer activity. Selected strains with alterations in DNA damage repair or cell cycle control were exposed to compounds and growth inhibition was measured relative to vehicle treated controls. The strain used in this assay is sgs1 mgt1

[1] = at 5.0 µM (retest, dose inferred, filed as 0.5)
[2] = at 50.0 µM (retest, dose inferred, filed as 5.0)

SMILES	growth inhibition [1]	growth inhibition [2]	growth inhibition (at 50.0 µM)
C[C@]12CCC3[C@@H](CC[C@@H]4c5nonc5CC[C@]34C)C1CCC2=O (some centres not stated)	33%	69%	87.6% (active)
CCC1CCCCN1CC(C(C)=O)C(c1ccccc1)c1c(O)c2ccccc2oc1=O (configuration not stated)	5%	5%	79.3% (active)
O=C(/C=C(\c1ccccc1)N1CC1)c1ccccc1	-58%	47%	17.2%
CCOC(=O)C(/N=N\c1nn[nH]n1)/N=N/c1ncn[nH]1 (configuration not stated)	-6%	-1%	73.2% (active)
CC1(C)N=C(N)N=C(N)N1c1cccc(N)c1.[Sn]	45%	90% (active)	1.7%
[Br][Sn]([CH]1CCCCC1)([CH]1CCCCC1)[CH]1CCCCC1	99% (active)	99% (active)	98.5% (active)
CCC1(CC)C(=O)[N-]C(=O)[N-]C1=O.[Au+].[Au+].c1ccc([PH+](c2ccccc2)c2ccccc2)cc1.c1ccc([PH+](c2ccccc2)c2ccccc2)cc1	99% (active)	96% (active)	-4.5%
[O-][n+]1c2cccc(O)c2[n+]([O-])c2cccc(O)c21	6%	81% (active)	35%
S=C=Nc1cccc(Cl)c1	-10%	90% (active)	88.8% (active)
CCOc1ccc(/C=C/[N+](=O)[O-])cc1[N+](=O)[O-]	9%	99% (active)	99.5% (active)
CCCCCCCCCCCCCCCCCC(=O)[O][Hg][c]1ccccc1	100% (active)	99% (active)	94% (active)
C[C@]12CC[C@H](O)CC1=CC[C@@H]1[C@@H]2CC[C@]2(C)C(=O)CC[C@@H]12	-7%	80% (active)	88.1% (active)
Cn1cnc(C(=N)[Se])c1N	27%	53%	30.8%
O=C1OC2C(O1)C1(Cl)C(Cl)=C(Cl)C2(Cl)C1(Cl)Cl (configuration not stated)	3%	74% (active)	87.2% (active)
